Holding throughout (settings): concentration: 1 μM, replicates: in singlicate; n = 1
Test [1] relates to STK36.
Test [2] has as its system STK39.
The subject of test [3] is SYK.
Test [4] has as its system SgK110.
The subject of test [5] is T1, TAK1.
T1 construct: gene MAP3K7

Test [6] concerns TAOK1.
Test [7] relates to TAOK2.
Test [8] deals with TAOK3.
For test [9], the system named is TBK1.
Test [10] concerns TEC.
Test [11] has as its system TESK1.
The subject of test [12] is TGFBR1.
Test [13] deals with TGFBR2.
Test [14] has as its system TIE1.
In test [15] the test system is T2, TIE2.
T2 construct: gene TEK

Test [16] deals with TLK1.
Test [17] has as its system TLK2.
The subject of test [18] is TNIK.
The test system of test [19] is TNK1.
Test [20] concerns TNK2.

Consider eight compounds from publication PMC5540273 (PLoS ONE, 2017).
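Note: KINOMEscan kinase panel screen.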

For `O=C1NC(=O)C(c2ccccc2Cl)=C1Nc1cccc(Cl)c1` [SB-342409], the “%Inh” value in test [1] is 0%; in test [2], 9%; in test [3] it was 0%; in test [4], 0%; in [5] it was 0%; in test [6] it was 0%. The “%Inh” value in [7] was found to be 0%; in test [8] it was 11%; in test [9], 7%; in test [10], 13%; in test [11] it was 20%; in test [12], 4%. Moreover, the “%Inh” value in test [13] amounted to 71%; in [14], 7%; in test [15], 0%; in [16], 68%; in test [17], 50%; in [18], 0%. Besides, the “%Inh” value in test [19] stood at 12%; in [20], 18%.
Take `Cc1ccc(-c2ccc3occ(-c4ccc(S(C)=O)cc4)c3c2)nn1` (stereo not shown): the “%Inh” value in [1] amounted to 0%; in [2], 0%; in [3], 5%; in [4], 0%; in test [5], 0%; in test [6], 0%. In addition, the “%Inh” value was 0% in test [7]; 0% in [8]; 47% in [9]; 0% in test [10]; 0% in test [11]; 0% in [12]. Also, the “%Inh” value in [13] was determined as 18%; in test [14], 0%; in test [15] it was 15%; in test [16], 0%; in test [17] it was 38%; in test [18], 0%. In addition, the “%Inh” value in test [19] and in [20] was 0% throughout.
Consider `CSc1ccc(NC2=C(c3ccc(Cl)cc3)C(=O)NC2=O)cc1` [SB-317658], for which the “%Inh” value in test [1] stood at 15%; in test [2] it was 0%; in test [3], 3%; in [4], 0%; in [5], 39%; in [6] it was 18%. In addition, the “%Inh” value in test [7] was 0%; in test [8], 0%; in test [9], 0%; in test [10], 0%; in test [11], 20%; in test [12], 38%. Also, the “%Inh” value in test [13] came to 23%; in [14], 42%; in test [15], 17%; in test [16] it was 8%; in [17] it was 18%; in test [18], 0%. The entries for the “%Inh” value in test [19] and in test [20] were 41% and 0%, respectively.
As for `Cc1cccc(Nc2nc(NCCN)ncc2C(N)=O)c1` [GSK1292139], the “%Inh” value in test [1] is given as 0%; in [2], 14%; in [3] it was 97%; in [4], 91.1%; in test [5], 83%; in test [6], 15%. The “%Inh” value is reported as 66% in [7]; 9% in [8]; 28% in test [9]; 40% in test [10]; 0% in [11]; 0% in test [12]. The “%Inh” value in test [13] was determined as 0%; in test [14] it was 0%; in test [15], 0%; in test [16] it was 18%; in test [17], 17%; in [18], 89%. The “%Inh” value in [19] and in [20] was 0% each time.
As for `CN(c1ccc(NC(=O)Nc2cccc(Cl)c2)cc1)c1ccnc(N)n1.Cl` [GW830707], the “%Inh” value in [1] is on record as 0%; in test [2], 0%; in test [3], 2%; in [4], 0%; in [5], 19%; in test [6], 0%. Also, the “%Inh” value is reported as 8% in test [7]; 0% in [8]; 0% in test [9]; 0% in [10]; 4% in test [11]; 71% in test [12]. The “%Inh” value was 0% in test [13]; 86% in test [14]; 19% in [15]; 0% in test [16]; 5% in test [17]; 0% in test [18]. The figures for the “%Inh” value in test [19] and in [20] were 28% and 3%, respectively.
Take `CC(C)c1nc(-c2ccc(F)c(NS(=O)(=O)c3c(F)cccc3F)c2)c(-c2ccnc(Nc3ccc(N4CCOCC4)nc3)n2)s1` [GSK1804250]: the “%Inh” value in [1] is recorded as 100%; in test [2] it was 11%; in test [3], 46%; in test [4], 0%; in test [5] it was 46%; in test [6] it was 4%. Also, the “%Inh” value is given as 0% in [7]; 5% in test [8]; 6% in test [9]; 45% in [10]; 96.2% in test [11]; 90.8% in [12]. For the same compound, the “%Inh” value was found to be 92.9% in test [13]; 87% in test [14]; 98.9% in [15]; 19% in test [16]; 11% in test [17]; 27% in test [18]. The entries for the “%Inh” value in [19] and in test [20] were 100% and 99.5%, respectively.
On to `Cc1ccc(NC(=O)c2ccc(Cl)c(Cl)c2)cc1-c1ccc(C(=O)Nc2ccncc2)cc1` [GSK1398460], for which the “%Inh” value in test [1] is reported as 0%; in test [2] it was 0%; in [3], 21%; in [4] it was 4%; in test [5], 12%; in [6], 0%. In addition, the “%Inh” value in test [7] is recorded as 0%; in [8] it was 0%; in test [9] it was 23%; in test [10] it was 15%; in test [11], 29%; in [12] it was 0%. In addition, the “%Inh” value in test [13] stood at 0%; in test [14] it was 0%; in test [15] it was 0%; in test [16], 8%; in test [17], 6%; in [18], 0%. In addition, the “%Inh” value in [19] is given as 29%; in test [20], 19%.
For the compound `Cc1ccc(NC(=O)c2cccc(N3CCCCC3)c2)cc1-c1ccc(C(=O)NCC2CC2)cc1` [GSK1917008], the “%Inh” value in [1] was 0%; in [2], 0%; in test [3], 20%; in test [4] it was 0%; in [5] it was 0%; in test [6], 8%. Besides, the “%Inh” value in test [7] is given as 0%; in test [8], 12%; in test [9] it was 0%; in test [10] it was 0%; in test [11], 0%; in [12], 24%. The “%Inh” value in [13] is on record as 9%; in test [14], 1%; in test [15], 0%; in [16], 4%; in test [17], 0%; in test [18], 2%. For the same compound, the “%Inh” value in test [19] stood at 6%; in [20], 16%.
